High-throughput results from PubChem.
LmPK inhibitor: blocks Leishmania mexicana pyruvate kinase activity; Q27686; purified LmPK, Kinase-Glo ATP luminescence, 1 h; Potency, µM (titrated, usually from 57.5 µM), for inactives: at the highest dose activity change, negative = inhibition, hits mostly inhibitors; 290,000 compounds, 0.37% hits; AID 1721
Target sequence (Q27686 whole entry, looked up): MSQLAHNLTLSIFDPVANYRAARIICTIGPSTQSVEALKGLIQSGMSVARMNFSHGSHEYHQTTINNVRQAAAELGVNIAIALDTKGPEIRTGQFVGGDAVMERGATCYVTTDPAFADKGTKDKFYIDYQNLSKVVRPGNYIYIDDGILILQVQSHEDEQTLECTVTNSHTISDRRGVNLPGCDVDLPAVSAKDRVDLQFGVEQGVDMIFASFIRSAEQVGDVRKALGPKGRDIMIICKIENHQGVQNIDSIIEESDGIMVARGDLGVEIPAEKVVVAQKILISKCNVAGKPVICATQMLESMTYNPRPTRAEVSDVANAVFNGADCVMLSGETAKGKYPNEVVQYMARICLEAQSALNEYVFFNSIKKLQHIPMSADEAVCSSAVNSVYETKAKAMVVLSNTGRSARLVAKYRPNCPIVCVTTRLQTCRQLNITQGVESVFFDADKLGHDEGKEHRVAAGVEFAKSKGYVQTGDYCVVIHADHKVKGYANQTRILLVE
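ATP generated from ADP (0.1 mM) and PEP (0.5 mM) by 0.1 nM LmPK over 1 h at room temperature (pH 7.2 imidazole buffer) was detected by coupled luciferase luminescence. Values were normalized to uninhibited and no-enzyme wells.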
TbPYK inhibitor: blocks Trypanosoma brucei pyruvate kinase | Q57TT1 | TbPYK enzyme, Kinase-Glo Plus ATP luminescence, 45 min | Potency, µM (highest dose often 76.8 µM), for inactives: at the top dose activity, negative = inhibition, most hits filed as inhibitors | 410,000 compounds, 0.12% hits; also: nearly all actives have a fitted effect of over 50% in size
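TbPYK + substrate in 50 mM TEA pH 7.2, 100 mM KCl, 10 mM MgCl2, 0.05% BSA, 0.01% Tween-20; cpd pinned; ADP 130 uM final; 45 min RT; Kinase-Glo Plus 10 min; luminescence endpoint.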
AMA1-RON2 inh: inhibitors of Plasmodium falciparum AMA1-RON2 interaction. Potency, µM (top dose mostly 58.2 µM), for the others: at the highest dose activity change, negative = inhibition, hits mostly inhibitors. 360,000 compounds, 0.2% hits. AlphaScreen AMA1-biotinylated RON2 peptide binding;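 also: 0% = vehicle wells and -100% = peptide control; nearly all actives have a fitted effect of over 45% in size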
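AMA1 (3D7) with his tag at 25 nM final met compounds first, then biotinylated RON2 peptide at 25 nM; detection used donor plus acceptor beads, 10 µg/mL apiece, read by AlphaScreen after 30 min at room temperature.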
RE007 growth inh: less growth of the S. pombe RE007 Vpr strain; S. pombe RE007 Vpr strain, BacTiter-Glo ATP luminescence, 24 h; Potency, µM (titrated, usually from 92.2 µM), for the others: at the highest dose activity change, negative = less growth, hits mostly inhibitors; 360,000 compounds, 0.21% hits; AID 651644; active = well fitted falling curve with a large enough effect; inconclusive = small, poorly fitted or top-dose-only effect; inactive = no such curve, though single readings can be large or run the other way; also: nearly all actives have a fitted effect of over 50% in size
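Fission yeast RE007 carrying one integrated HIV-1 vpr copy, seeded at OD 0.01 in PMG+AL medium with 23 nL pinned compound. Grown 24 h at 30 degrees; viability read by BacTiter-Glo luminescence after 5 min.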
Sm TGR block: inhibitors of Schistosoma mansoni thioredoxin glutathione reductase; Q962Y6; purified TGR, DTNB reduction, TNB absorbance 405 nm; Potency, µM (series often up to 114 µM), for the others: at the top dose activity change, negative = inhibition, hits mostly inhibitors; 360,000 compounds, 3% hits; also: nearly all actives have a fitted effect of over 60% in size
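TGR 20 nM + NADPH 100 uM (dispensed conc.), cpd preinc 15 min RT; start with NADPH (500 uM addition) then DTNB (15 mM addition). Kinetic TNB absorbance, 405 nm filter. Four-parameter Hill fit across titration.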
Active calls of the source: *; ? = inconclusive; . = not tested or not shown; [ ] = another dose, or the depositor's remark. Shown are actives, neighbours in structure and some others; about 3.2% of the full set was active somewhere. Unless noted, calls follow the shape of the dose curve; as a rule, active = well fitted curve in the direction sought with a large enough effect; inconclusive = small, poorly fitted or top-dose-only effect, or another doubt; inactive = no such curve, though single readings can be large; an effect the other way counts as inactive or inconclusive. Unless noted, % is scaled to controls: 0 for no effect and ±100 for the full control effect; potency is read from the fitted curve at half-maximal effect.

SMILES | LmPK inhibitor | TbPYK inhibitor | AMA1-RON2 inh | RE007 growth inh | Sm TGR block
O=S(=O)(c1ccc(NC(=S)NC2CCCC2)cc1)N1CCCC1 | 1% | 0% | 27% | ? | -23%
CC[N+](CC)(CCNC(=O)C(=O)NCC[N+](CC)(CC)Cc1ccccc1Cl)Cc1ccccc1Cl | . | -3% | . | . | .
CCOc1ccc(C2=NC(c3ccncc3)=Nc3ccc(C)cc3N2)cc1OCC | . | -1% | . | . | 7%
Cc1ccc(-n2c(C)cc(-c3csc(N)n3)c2C)cc1 | 7% | -6% | -4% | -22% | -12%
CCOC(=O)CCc1ccc(NC(=O)/C=C/c2ccc([N+](=O)[O-])o2)cc1 | . | 11% | -9% | 0% | .
Cn1c(O)c(/C=C2\C=Nc3ccccc32)c(=O)n(C)c1=O | -8% | -2% | 0% | -6% | -28%
CC1CN(CCOc2ccc(Cl)cc2Cl)CC(C)O1 (stereo not drawn) | -2% | 26% | -7% | . | 4%
O=C(O)c1cccc(N2C(=O)/C(=C/c3ccc([N+](=O)[O-])cc3)C=C2c2ccccc2)c1 | 2% | -17% | ? | 23% | 25µM*
CCn1ncc(CNC(=O)CCCSc2nc(-c3ccco3)cc(C(F)(F)F)n2)c1C | 5% | 1% | -3% | -12% | 40µM*
COC(=O)C1=C(C)N(c2cccc(Cl)c2)C(=O)C1 | 4% | -3% | -2% | 4% | -36%
O=[N+]([O-])c1c(NCCCO)cc(Sc2ccc(Cl)cc2)c2nonc12 | -5% | 20% | 0% | -12% | 5.6µM*
COC(=O)CN(Cc1ccco1)S(=O)(=O)c1ccccc1 | 4% | 3% | -5% | -2% | 22µM*
Cc1ccnc(NC(=S)NC(=O)/C=C/c2ccco2)c1 | 4% | -9% | 15% | -25% | 25µM*
Cc1oc(C(=O)O)cc1CSCc1cc(C(=O)O)c(C)o1 | 17% | -10% | -8% | -10% | 45µM*
COc1ccccc1NC(=O)c1c(NCc2sccc2C)sc2c1CCCCC2 | . | -12% | . | . | 11µM*
CCOc1ccccc1NC(=O)n1ncc2cc(Cl)ccc21 | . | -1% | . | . | -15%
CCc1nnc(NC(=O)CCS(=O)(=O)c2ccccc2)s1 | -1% | -7% | 6% | -13% | 22µM*
CCOC(=O)C1=C(C)N=C2SC(C)C(=O)N2C1c1ccc(OC(C)=O)c(OC)c1 (stereo not drawn) | 1% | 4% | -3% | 0% | 50µM*
CCOc1ccc(CCNC(=O)c2c(C)oc3ncn(CC(C)C)c(=O)c23)cc1 | . | -2% | . | . | 6%
Cc1nn(-c2ccccc2)c2c1N(CCCC(=O)NCc1ccc(OC(C)C)cc1)C(=O)CS2 | . | -1% | . | . | -11%
Cc1onc(-c2ccccc2)c1C(=O)n1nnc2ccccc21 | 9% | -4% | 17% | 14% | 18µM*
CCCOC(=O)c1c(N)n(Cc2cccs2)c2nc3ccccc3nc12 | 12% | -11% | 4% | -6% | -11%
COc1ccc(CCNCc2c(C(=O)O)c(C)n(Cc3cccc(Cl)c3)c2C)c(OC)c1OC | . | 0% | . | . | 0%
C=CCOc1ccc(CC2C(=O)N(C)C(=O)N(C)C2=O)cc1 | 2% | -6% | 10% | -1% | 25µM*
Cc1oc(-c2ccccc2Cl)nc1CSCC(=O)NC1CCCC1 | -7% | -8% | -3% | 25% | -16%
SMILES | LmPK inhibitor | TbPYK inhibitor | AMA1-RON2 inh | RE007 growth inh | Sm TGR block
CCCCN(C(=O)Cn1nnc2ccccc21)C(C(=O)NCc1ccco1)c1ccncc1 (stereo not drawn) | 1% | -1% | 0% | -18% | 56µM*
CCN(CC)CCOC(=O)c1ccc(NC(=O)c2cc3c(=O)n(CC)c4ccccc4c3s2)cc1 | . | -3% | . | . | -9%
O=C(CC1C(=O)NCCN1Cc1ccoc1)NCCc1ccc(Cl)cc1 (stereo not drawn) | 11% | -8% | 5% | 9% | ?
O=C(/C=C/c1ccc([N+](=O)[O-])cc1)/C=C/c1ccco1 | -9% | . | . | . | 4.5µM*
CCOCN(C(=O)CSc1nc2ccccc2[nH]1)c1c(C)cccc1CC | . | 2% | . | . | -10%
CCCCN(CCCC)C(=O)CN(C)S(=O)(=O)c1ccc2c(c1)c(=O)n(C)c(=O)n2C | . | 0% | . | . | 12%
Cc1cc2oc(C(=O)Nc3ccc(S(N)(=O)=O)cc3)cc(=O)c2cc1C | . | 0% | . | . | 0%
COc1ccc(-c2nc(CS(=O)CC(=O)NC(C)CCc3ccccc3)c(C)o2)cc1OC (stereo not drawn) | 2% | 1% | -9% | 2% | 32µM*
CCN(CC)c1ccc(/C=C(/C#N)C(=O)NCc2ccccc2)o1 | 0% | 1% | -12% | -1% | 35µM*
C#CCOCCOCCOCCNc1nc(N2CCN(C(=O)[C@H](Cc3ccc(O)cc3)n3cc([C@@H](N)CC(C)C)nn3)CC2)nc(N2CCN(C(=O)[C@H](Cc3ccc(O)cc3)n3cc([C@@H](N)CC(C)C)nn3)CC2)n1 | 7% | . | . | . | 18µM*
COc1ccccc1N1C(=O)NC(=O)/C(=C/c2ccc([N+](=O)[O-])s2)C1=O | -18% | ? | -19% | -28% | 5.6µM*
CCCS(=O)(=O)c1nnnn1-c1cccc(OC)c1 | 1% | 3% | 3% | -29% | 5.6µM*
Cc1ccc(-n2c(O)c(/C=N/NC(=O)c3ccncc3)c(=O)[nH]c2=O)cc1C | 1% | -19% | -11% | -9% | -29%
Cc1cc(C(=O)CS(=O)(=O)c2ccc(F)cc2)cc(C)c1OC(=O)N(C)C | -18% | 3% | 1% | 0% | -2%
O=C(CCC1CCCCC1=O)c1ccccc1 (stereo not drawn) | -1% | 3% | -5% | -1% | 7%
COc1cc(CN2CCCC(C(=O)c3sccc3C)C2)cc(Cl)c1O (stereo not drawn) | 2% | -5% | -18% | 2% | ?
CCOc1ccc2cc(-c3nnc(Nc4ccc(C)cc4)s3)c(=O)oc2c1 | . | 1% | . | . | 0%
Cc1ccc(Nc2nc(-c3ccccc3)c(CC(=O)O)s2)cc1 | -4% | 2% | 16% | ? | -35%
CCc1nnc(NC(=O)CCS(=O)(=O)c2ccc(C)cc2)s1 | . | -1% | 2% | 37% | ?
Cc1ccccc1N1C(=O)CC(N2CCC(C(N)=O)CC2)C1=O (stereo not drawn) | 0% | -3% | 5% | -23% | 22µM*
Cc1oc(-c2ccc(F)cc2)nc1CN(Cc1ccccn1)CC1CCCO1 (stereo not drawn) | 4% | -7% | 45% | -13% | 40µM*
Cc1ccc(-c2n[nH]c(=S)n2-c2ccccc2)cc1 | ? | ? | 20% | 18% | -23%
Cc1cc(C)cc(N(C(=O)Cn2nnc3ccccc32)C(C(=O)NCc2ccco2)c2ccncc2)c1 (stereo not drawn) | 9% | -1% | 8% | 18% | 35µM*
Cc1ccc2c(Cl)cc(Cl)c(OCC(=O)N3CCCC3)c2n1 | 6% | -4% | 14% | -1% | 40µM*
N#CC1=C(N)Oc2cc(O)ccc2C1c1cccnc1 (stereo not drawn) | 3% | 19% | -5% | 2% | -13%
COc1ccccc1-n1c(-c2ccco2)n[nH]c1=S | ? | 10µM* | 7% | 15% | -29%
O=C(Oc1ccc(=O)n(-c2ccccc2)n1)c1ccc(Cl)cc1 | -6% | -19% | 1% | -25% | ?
